Columns and labels:
Conditions in all cases: concentration: 1 μM, replicates: in singlicate; n = 1
SNARK = tested on: T1, SNARK
T1 construct: gene NUAK2

SNRK = tested on: SNRK
SRC = tested on: SRC
SRMS = tested on: SRMS
SRPK1 = tested on: SRPK1
SRPK2 = tested on: SRPK2
SRPK3 = tested on: SRPK3
STK16 = tested on: STK16
STK33 = tested on: STK33
STK35 = tested on: STK35
STK36 = tested on: STK36
STK39 = tested on: STK39
SYK = tested on: SYK
SgK110 = tested on: SgK110
TAK1 = tested on: T2, TAK1
T2 construct: gene MAP3K7

TAOK1 = tested on: TAOK1
TAOK2 = tested on: TAOK2
TAOK3 = tested on: TAOK3
TBK1 = tested on: TBK1
TEC = tested on: TEC
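Note: KINOMEscan kinase panel screen.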

Row | Compound | %Inh (SNARK) [%] | %Inh (SNRK) [%] | %Inh (SRC) [%] | %Inh (SRMS) [%] | %Inh (SRPK1) [%] | %Inh (SRPK2) [%] | %Inh (SRPK3) [%] | %Inh (STK16) [%] | %Inh (STK33) [%] | %Inh (STK35) [%] | %Inh (STK36) [%] | %Inh (STK39) [%] | %Inh (SYK) [%] | %Inh (SgK110) [%] | %Inh (TAK1) [%] | %Inh (TAOK1) [%] | %Inh (TAOK2) [%] | %Inh (TAOK3) [%] | %Inh (TBK1) [%] | %Inh (TEC) [%]
1 | Cc1ccc(Nc2ccnc(Nc3ccc(C)c(F)c3)n2)cc1O.Cl [GW582868] | 0 | 0 | 86 | 0 | 34 | 7 | 17 | 11 | 0 | 99.5 | 7 | 18 | 56 | 0 | 0 | 0 | 0 | 0 | 16 | 7
2 | Fc1cc(Cl)ccc1Nc1ccnc2cc(-c3ccc(CN4CCSCC4)o3)ccc12 [GW560106] | 0 | 0 | 99 | 21 | 42 | 23 | 0 | 0 | 20 | 20 | 0 | 4 | 51 | 0 | 0 | 0 | 0 | 0 | 6 | 0
3 | O=C(Nc1c(F)cccc1F)c1cc(C(=O)c2ccccc2F)c[nH]1 [GSK1326180] | 0 | 0 | 0 | 0 | 18 | 1 | 0 | 0 | 16 | 0 | 0 | 0 | 22 | 0 | 0 | 0 | 0 | 0 | 3 | 7
4 | CSc1ccc(NC2=C(c3ccc(Cl)cc3)C(=O)NC2=O)cc1 [SB-317658] | 12 | 0 | 17 | 3 | 0 | 7 | 9 | 24 | 0 | 0 | 15 | 0 | 3 | 0 | 39 | 18 | 0 | 0 | 0 | 0
5 | CCOc1nccc(-c2c(-c3ccc(F)cc3)ncn2C2CCNCC2)n1 [SB-249175] | 82 | 21 | 0 | 34 | 8 | 19 | 1 | 0 | 4 | 0 | 24 | 74 | 32 | 0 | 34 | 100 | 0 | 73 | 23 | 10
6 | COC(=O)Nc1nc2cc(Oc3ccc(NC(=O)Nc4cccc(SC)c4)cc3)ccc2[nH]1.Cl [GW697999] | 7 | 0 | 61 | 0 | 38 | 17 | 0 | 3 | 0 | 0 | 8 | 0 | 23 | 0 | 36 | 0 | 0 | 0 | 0 | 5
7 | COc1cccc2c(-c3ccncc3)c(-c3ccc(F)cc3)nn12 [GW468513] | 9 | 0 | 1 | 0 | 0 | 0 | 2 | 5 | 1 | 0 | 54 | 14 | 0 | 0 | 0 | 0 | 0 | 0 | 2 | 4
8 | Cc1cc(-c2ccnc(Nc3cccc(C#N)c3)n2)cc(C)c1O [GSK1440913] | 27 | 0 | 7 | 0 | 78 | 54 | 92.2 | 90.4 | 32 | 25 | 38 | 8 | 83 | 0 | 54 | 77 | 22 | 42 | 35 | 19
9 | NCCC(NC(=O)c1cc(Br)c(-c2ccnc3[nH]ccc23)s1)c1ccccc1.O=C(O)C(F)(F)F.O=C(O)C(F)(F)F (stereo not drawn) [GSK1307810] | 90.2 | 0 | 0 | 0 | 81 | 36 | 83 | 63 | 90 | 20 | 0 | 5 | 18 | 70 | 51 | 48 | 10 | 0 | 5 | 0

Reference: paper PMC5540273 (PLoS ONE, 2017)
